From PubChem BioAssay AID1733 (National Center for Advancing Translational Sciences (NCATS), 2009) come the findings set out here.

Inconclusive results are not listed. Active and inactive are the calls of the source. Calls follow the shape of the dose curve; as a rule, active = well fitted inhibition curve with a large enough effect; inconclusive = small, poorly fitted or top-dose-only effect; inactive = flat fitted curve, though single readings scatter.

Sequence of Luciferin 4-monooxygenase (Photinus pyralis) (P08659 whole entry, looked up, canonical isoform): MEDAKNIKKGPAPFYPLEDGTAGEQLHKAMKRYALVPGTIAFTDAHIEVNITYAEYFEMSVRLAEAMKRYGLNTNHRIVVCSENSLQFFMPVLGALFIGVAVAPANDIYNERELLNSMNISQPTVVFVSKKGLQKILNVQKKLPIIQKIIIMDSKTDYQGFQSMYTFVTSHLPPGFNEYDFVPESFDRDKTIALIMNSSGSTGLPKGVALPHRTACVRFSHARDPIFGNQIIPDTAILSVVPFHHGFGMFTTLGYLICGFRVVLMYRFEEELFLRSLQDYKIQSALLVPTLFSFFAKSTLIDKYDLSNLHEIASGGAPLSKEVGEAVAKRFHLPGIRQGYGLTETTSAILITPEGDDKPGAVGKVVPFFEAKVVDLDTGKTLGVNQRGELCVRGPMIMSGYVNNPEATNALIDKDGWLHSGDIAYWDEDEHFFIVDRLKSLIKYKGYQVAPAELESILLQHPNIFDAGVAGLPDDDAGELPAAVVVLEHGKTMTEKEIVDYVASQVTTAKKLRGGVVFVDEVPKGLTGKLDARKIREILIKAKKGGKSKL

In this assay the target is Luciferin 4-monooxygenase (Photinus pyralis) (UniProt P08659). Kind of assay: Counterscreen Assay for Enhancers of SMN2 Splice Variant Expression: Interaction with Luciferase Reporter. Particulars: purified firefly luciferase, luminescence, 5 min; series mostly up to 51 µM. The source says:
NIH Chemical Genomics Center [NCGC] NIH Molecular Libraries Probe Production centers Network [MLPCN] MLPCN Grant: R03 MH084179-01 Assay Submitter (PI): Elliot Androphy NCGC Assay Overview: Spinal muscular atrophy (SMA) is caused by insufficient levels of the survival motor neuron protein SMN. The SMN locus on chromosome 5q13 contains two inverted copies of SMN called SMN1 and SMN2 which are 99% identical at the amino acid level. SMN1 is a fully functional protein and SMN2 skips exon 7 90% of the time. Skipping of exon 7 produces non-functional protein product. 10% of the SMN2 protein includes exon 7 and is fully functional. In the SMA disease state, mutations in the SMN1 locus are the cause of the disease state. Because only 10% of SMN2 is of the fully functional form, it is not sufficient to overcome the deficiency produced by the loss of the SMN1 product. A therapy that either increases the amount of SMN2 product made increases the inclusion of exon 7 has been proposed for the treatment of SMA. We have designed an assay to identify small molecules that can increase the amount of functional SMN2 product by appending a luciferase reporter gene after the native SMN2 gene, such that inclusion of exon 7 in the expressed product places the luciferase sequence in frame, thus generating functional luciferase enzyme. One potential source of false positives in the primary screening assay is stabilization of the reporter luciferase via direct binding. […]
NCGC Assay Protocol Summary: The primary screen utilizes a luciferase reporter gene assay, combining the promoter and splicing based cassettes in tandem with the major portion of the native SMN1 cDNA, and then transfected into HEK293 cells. […] Sequence, Parameter, Value, Description (1) Reagent, 2.5 uL, Enzyme in buffer (note A) (2) Compound, 23 nL, From stock solutions (3) Time, 5 minutes, Room temp (4) Reagent#2.5 ul, Luciferase detection reagent (note B) (5) Detector, 1 sec integrate, Luminescent read on Viewlux (note C) Sigma enzyme (1 mg) considered to be MW 61,000 diluted in 357 ul assay buffer to 50 uM stock. […]
For orientation: Counterscreens check selectivity or assay interference.
Take `C[C@@H]1O[C@@H](O[C@H]2C[C@@H](O)[C@]3(CO)[C@H]4[C@H](O)C[C@]5(C)[C@@H](C6COC(=O)C6)CC[C@]5(O)[C@@H]4CC[C@]3(O)C2)[C@H](O)[C@H](O)[C@H]1O` (stereo partly drawn): the activity change, negative = inhibition is 13.4% [at 48.7 pM] (inactive).

With `O=C(C1CCN(c2nc3ccc(Br)cc3s2)CC1)N1CCC2(CC1)OCCO2`, the Potency was 7.08 µM (active). Turning to `CC[C@]1(O)CC(O[C@@H]2CC(N(C)C)C(O)C(C)O2)c2c(cc3c(c2O)C(=O)c2c(O)cccc2C3=O)C1C(=O)OC` (stereo partly drawn), the Potency entry was “inactive”.
